Here are results for 19 sequences from article PMC11006913.

Common to all, as to test: PBM; 200 nM protein, PBS
What all share (settings): dsDNA, one strand shown

The target of test [1] is T1, PAX4 (Homo sapiens, UniProt O43316 9-242, R200K).
T1 sequence: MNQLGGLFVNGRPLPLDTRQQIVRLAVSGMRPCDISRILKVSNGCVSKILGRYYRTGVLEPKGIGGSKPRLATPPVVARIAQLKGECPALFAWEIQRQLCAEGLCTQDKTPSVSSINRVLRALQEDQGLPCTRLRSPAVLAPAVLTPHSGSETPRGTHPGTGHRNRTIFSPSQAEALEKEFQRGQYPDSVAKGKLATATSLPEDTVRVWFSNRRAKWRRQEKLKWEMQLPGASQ

Test [2] has as its target T2, PAX4 (Homo sapiens, UniProt O43316 9-242).
T2 sequence: T1 sequence with K192R

Test [3] concerns the target T3, PAX4 (Homo sapiens, UniProt O43316 9-242, R200Q).
T3 sequence: T1 sequence with K192Q

The target of test [4] is T4, PAX4 (Homo sapiens, UniProt O43316 9-242, F177V).
T4 sequence: T1 sequence with F169V, K192R

Test [5] concerns the target T5, PAX4 (Homo sapiens, UniProt O43316 9-242, F177Y).
T5 sequence: T1 sequence with F169Y, K192R

Test [6] concerns the target T6, PAX4 (Homo sapiens, UniProt O43316 9-242, R227W).
T6 sequence: T1 sequence with K192R, R219W

Test [7] addresses VAX1 (Homo sapiens, UniProt Q5SQQ9 86-172).
For test [8], the target named is VAX1 (Homo sapiens, UniProt Q5SQQ9 86-172, T142I).
Test [9] deals with VAX1 (Homo sapiens, UniProt Q5SQQ9 86-172, K157R).
The target of test [10] is PRRX1 (Homo sapiens, UniProt P54821 80-166, F113S).
In test [11] the target is HOXB6 (Homo sapiens, UniProt P17509 132-218, K202E).
Test [12] addresses ALX3 (Homo sapiens, UniProt O95076 139-225, N203Q).
Test [13] concerns the target ALX3 (Homo sapiens, UniProt O95076 139-225, N203S).
In test [14] the target is PRRX1 (Homo sapiens, UniProt P54821 80-166).
Test [15] has as its target CRX (Homo sapiens, UniProt O43186 26-111, R41L).

Where a chain is given by its changes, count along the chain named.

Chain of PRRX1 (Homo sapiens, UniProt P54821 80-166, F113S) (P54821 80-166 F113S): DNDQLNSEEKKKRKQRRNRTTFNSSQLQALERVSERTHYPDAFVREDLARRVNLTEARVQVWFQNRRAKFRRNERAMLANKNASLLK
Chain of HOXB6 (P17509 132-218 K202E): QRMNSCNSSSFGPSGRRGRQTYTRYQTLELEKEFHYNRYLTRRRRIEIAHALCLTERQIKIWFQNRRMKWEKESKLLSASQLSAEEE
Chain of ALX3 (Homo sapiens, UniProt O95076 139-225, N203S) (O95076 139-225 N203S): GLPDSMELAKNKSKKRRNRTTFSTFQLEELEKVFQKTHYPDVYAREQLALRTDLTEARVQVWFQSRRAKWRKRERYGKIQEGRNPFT
Chain of VAX1 (Homo sapiens, UniProt Q5SQQ9 86-172, K157R) (Q5SQQ9 86-172 K157R): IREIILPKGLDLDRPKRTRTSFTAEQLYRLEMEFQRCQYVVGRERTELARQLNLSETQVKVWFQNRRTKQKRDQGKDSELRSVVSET
Chain of PRRX1 (Homo sapiens, UniProt P54821 80-166) (P54821 80-166): as the sequence (P54821 80-166 F113S) above, with S34F counted along it
Chain of VAX1 (Homo sapiens, UniProt Q5SQQ9 86-172) (Q5SQQ9 86-172): as the sequence (Q5SQQ9 86-172 K157R) above, with R72K counted along it
Chain of VAX1 (Homo sapiens, UniProt Q5SQQ9 86-172, T142I) (Q5SQQ9 86-172 T142I): as the sequence (Q5SQQ9 86-172 K157R) above, with T57I, R72K counted along it
Chain of ALX3 (Homo sapiens, UniProt O95076 139-225, N203Q) (O95076 139-225 N203Q): as the sequence (O95076 139-225 N203S) above, with S65Q counted along it
Chain of CRX (O43186 26-111 R41L): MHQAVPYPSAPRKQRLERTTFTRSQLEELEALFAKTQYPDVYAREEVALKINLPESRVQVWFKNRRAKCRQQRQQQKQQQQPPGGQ

For CCAGCGCC, the binding signal in [1] is 9.19 upbm affinity estimate (log intensity, higher = more binding, comparable within an allelic series); in test [2] it was 9.3 upbm affinity estimate (log intensity, higher = more binding, comparable within an allelic series); in test [3], 9.31 upbm affinity estimate (log intensity, higher = more binding, comparable within an allelic series); in test [4] it was 9.31 upbm affinity estimate (log intensity, higher = more binding, comparable within an allelic series); in test [5], 9.23 upbm affinity estimate (log intensity, higher = more binding, comparable within an allelic series); in test [6] it was 9.33 upbm affinity estimate (log intensity, higher = more binding, comparable within an allelic series).

For the sequence GTGAATTA, the binding signal was 11.6 upbm affinity estimate (log intensity, higher = more binding, comparable within an allelic series) in [1]; 12.2 upbm affinity estimate (log intensity, higher = more binding, comparable within an allelic series) in test [2]; 11.5 upbm affinity estimate (log intensity, higher = more binding, comparable within an allelic series) in [3]; 10.5 upbm affinity estimate (log intensity, higher = more binding, comparable within an allelic series) in [4]; 11 upbm affinity estimate (log intensity, higher = more binding, comparable within an allelic series) in [5]; 10.9 upbm affinity estimate (log intensity, higher = more binding, comparable within an allelic series) in test [6].

On to CGCCTGCA, for which the binding signal is 9.25 upbm affinity estimate (log intensity, higher = more binding, comparable within an allelic series) in test [1]; 9.25 upbm affinity estimate (log intensity, higher = more binding, comparable within an allelic series) in test [2]; 9.33 upbm affinity estimate (log intensity, higher = more binding, comparable within an allelic series) in test [3]; 9.34 upbm affinity estimate (log intensity, higher = more binding, comparable within an allelic series) in test [4]; 9.3 upbm affinity estimate (log intensity, higher = more binding, comparable within an allelic series) in test [5]; 9.34 upbm affinity estimate (log intensity, higher = more binding, comparable within an allelic series) in [6].

Consider CGAATTAA, for which the binding signal in [1] is 12 upbm affinity estimate (log intensity, higher = more binding, comparable within an allelic series); in [2] it was 12.6 upbm affinity estimate (log intensity, higher = more binding, comparable within an allelic series); in test [3], 11.9 upbm affinity estimate (log intensity, higher = more binding, comparable within an allelic series); in test [4], 10.6 upbm affinity estimate (log intensity, higher = more binding, comparable within an allelic series); in [5] it was 11.2 upbm affinity estimate (log intensity, higher = more binding, comparable within an allelic series); in [6], 11.1 upbm affinity estimate (log intensity, higher = more binding, comparable within an allelic series).

Regarding CCGCGACC, the binding signal in test [1] was 9.37 upbm affinity estimate (log intensity, higher = more binding, comparable within an allelic series); in test [2], 9.36 upbm affinity estimate (log intensity, higher = more binding, comparable within an allelic series); in test [3], 9.36 upbm affinity estimate (log intensity, higher = more binding, comparable within an allelic series); in test [4], 9.17 upbm affinity estimate (log intensity, higher = more binding, comparable within an allelic series); in test [5], 9.23 upbm affinity estimate (log intensity, higher = more binding, comparable within an allelic series); in test [6], 9.24 upbm affinity estimate (log intensity, higher = more binding, comparable within an allelic series).

As for CAGGCAGG, the binding signal is 9.45 upbm affinity estimate (log intensity, higher = more binding, comparable within an allelic series) in test [1]; 8.98 upbm affinity estimate (log intensity, higher = more binding, comparable within an allelic series) in [2]; 9.63 upbm affinity estimate (log intensity, higher = more binding, comparable within an allelic series) in test [3]; 9.47 upbm affinity estimate (log intensity, higher = more binding, comparable within an allelic series) in test [4]; 9.56 upbm affinity estimate (log intensity, higher = more binding, comparable within an allelic series) in [5]; 7.2 upbm affinity estimate (log intensity, higher = more binding, comparable within an allelic series) in test [7]. In addition, the binding signal in test [8] was 7.22 upbm affinity estimate (log intensity, higher = more binding, comparable within an allelic series); in test [6], 9.49 upbm affinity estimate (log intensity, higher = more binding, comparable within an allelic series); in test [9], 7 upbm affinity estimate (log intensity, higher = more binding, comparable within an allelic series).

Turning to AGGCCGCC, the binding signal in test [1] was 9.08 upbm affinity estimate (log intensity, higher = more binding, comparable within an allelic series); in test [2], 9.11 upbm affinity estimate (log intensity, higher = more binding, comparable within an allelic series); in test [3] it was 9.15 upbm affinity estimate (log intensity, higher = more binding, comparable within an allelic series); in [4], 9.15 upbm affinity estimate (log intensity, higher = more binding, comparable within an allelic series); in test [5] it was 9.1 upbm affinity estimate (log intensity, higher = more binding, comparable within an allelic series); in [6] it was 9.22 upbm affinity estimate (log intensity, higher = more binding, comparable within an allelic series).

Regarding AGCGCCGC, the binding signal in test [1] is 9.3 upbm affinity estimate (log intensity, higher = more binding, comparable within an allelic series); in test [2], 9.34 upbm affinity estimate (log intensity, higher = more binding, comparable within an allelic series); in test [3], 9.35 upbm affinity estimate (log intensity, higher = more binding, comparable within an allelic series); in test [4] it was 9.22 upbm affinity estimate (log intensity, higher = more binding, comparable within an allelic series); in test [5], 9.31 upbm affinity estimate (log intensity, higher = more binding, comparable within an allelic series); in test [6] it was 9.31 upbm affinity estimate (log intensity, higher = more binding, comparable within an allelic series).

Consider TAACTCAA, for which the binding signal is 10.6 upbm affinity estimate (log intensity, higher = more binding, comparable within an allelic series) in test [1]; 10.7 upbm affinity estimate (log intensity, higher = more binding, comparable within an allelic series) in test [2]; 10.1 upbm affinity estimate (log intensity, higher = more binding, comparable within an allelic series) in [4].

Turning to ATAATTTA, the binding signal in test [10] was 11.2 upbm affinity estimate (log intensity, higher = more binding, comparable within an allelic series); in test [11], 10 upbm affinity estimate (log intensity, higher = more binding, comparable within an allelic series); in test [12], 8.61 upbm affinity estimate (log intensity, higher = more binding, comparable within an allelic series); in test [4], 10.8 upbm affinity estimate (log intensity, higher = more binding, comparable within an allelic series); in test [5], 11 upbm affinity estimate (log intensity, higher = more binding, comparable within an allelic series); in test [6], 11 upbm affinity estimate (log intensity, higher = more binding, comparable within an allelic series). The binding signal in test [13] is 8.73 upbm affinity estimate (log intensity, higher = more binding, comparable within an allelic series); in [14], 13.2 upbm affinity estimate (log intensity, higher = more binding, comparable within an allelic series).

For GGAAAATA, the binding signal is 10.5 upbm affinity estimate (log intensity, higher = more binding, comparable within an allelic series) in test [1]; 10.7 upbm affinity estimate (log intensity, higher = more binding, comparable within an allelic series) in [2]; 10.1 upbm affinity estimate (log intensity, higher = more binding, comparable within an allelic series) in test [4]; 10.1 upbm affinity estimate (log intensity, higher = more binding, comparable within an allelic series) in [5].

Take AATTATAC: the binding signal is 11.1 upbm affinity estimate (log intensity, higher = more binding, comparable within an allelic series) in [10] and 9.99 upbm affinity estimate (log intensity, higher = more binding, comparable within an allelic series) in test [11].

As to CCTTCCCC, the binding signal in test [1] is 9.18 upbm affinity estimate (log intensity, higher = more binding, comparable within an allelic series); in test [2], 9.26 upbm affinity estimate (log intensity, higher = more binding, comparable within an allelic series); in test [3], 9.24 upbm affinity estimate (log intensity, higher = more binding, comparable within an allelic series); in test [4], 9.11 upbm affinity estimate (log intensity, higher = more binding, comparable within an allelic series); in test [5] it was 9.14 upbm affinity estimate (log intensity, higher = more binding, comparable within an allelic series); in test [6] it was 9.24 upbm affinity estimate (log intensity, higher = more binding, comparable within an allelic series).

With CGGCCGGC, the binding signal in test [1] was 9.17 upbm affinity estimate (log intensity, higher = more binding, comparable within an allelic series); in test [2] it was 9.29 upbm affinity estimate (log intensity, higher = more binding, comparable within an allelic series); in [3], 9.07 upbm affinity estimate (log intensity, higher = more binding, comparable within an allelic series); in test [4], 9.01 upbm affinity estimate (log intensity, higher = more binding, comparable within an allelic series); in test [5], 9 upbm affinity estimate (log intensity, higher = more binding, comparable within an allelic series); in test [6], 9.07 upbm affinity estimate (log intensity, higher = more binding, comparable within an allelic series).

In the case of ATTAGGGA, the binding signal in test [1] was 11.1 upbm affinity estimate (log intensity, higher = more binding, comparable within an allelic series); in test [2], 11.5 upbm affinity estimate (log intensity, higher = more binding, comparable within an allelic series); in test [3], 11.2 upbm affinity estimate (log intensity, higher = more binding, comparable within an allelic series); in test [4] it was 10.1 upbm affinity estimate (log intensity, higher = more binding, comparable within an allelic series); in test [5] it was 10.3 upbm affinity estimate (log intensity, higher = more binding, comparable within an allelic series); in [6] it was 10.4 upbm affinity estimate (log intensity, higher = more binding, comparable within an allelic series).

On to GGAAGCCC, for which the binding signal in [1] is 9.27 upbm affinity estimate (log intensity, higher = more binding, comparable within an allelic series); in test [2] it was 9.25 upbm affinity estimate (log intensity, higher = more binding, comparable within an allelic series); in test [3] it was 9.38 upbm affinity estimate (log intensity, higher = more binding, comparable within an allelic series); in test [4], 9.32 upbm affinity estimate (log intensity, higher = more binding, comparable within an allelic series); in test [5], 9.3 upbm affinity estimate (log intensity, higher = more binding, comparable within an allelic series); in [6] it was 9.35 upbm affinity estimate (log intensity, higher = more binding, comparable within an allelic series).

In the case of CGTATTAG, the binding signal in [1] was 11.8 upbm affinity estimate (log intensity, higher = more binding, comparable within an allelic series); in [2], 12.3 upbm affinity estimate (log intensity, higher = more binding, comparable within an allelic series); in [3], 11.4 upbm affinity estimate (log intensity, higher = more binding, comparable within an allelic series); in test [4], 10.6 upbm affinity estimate (log intensity, higher = more binding, comparable within an allelic series); in test [5] it was 11.1 upbm affinity estimate (log intensity, higher = more binding, comparable within an allelic series); in [6], 11.1 upbm affinity estimate (log intensity, higher = more binding, comparable within an allelic series). In addition, the binding signal in [15] is 10.6 upbm affinity estimate (log intensity, higher = more binding, comparable within an allelic series).

As to AATGCGAT, the binding signal in test [1] was 10.8 upbm affinity estimate (log intensity, higher = more binding, comparable within an allelic series); in test [2], 11 upbm affinity estimate (log intensity, higher = more binding, comparable within an allelic series); in test [4], 10.2 upbm affinity estimate (log intensity, higher = more binding, comparable within an allelic series).

Take GGAGGCAC: the binding signal in test [1] was 9.34 upbm affinity estimate (log intensity, higher = more binding, comparable within an allelic series); in test [2], 9.31 upbm affinity estimate (log intensity, higher = more binding, comparable within an allelic series); in [3], 9.57 upbm affinity estimate (log intensity, higher = more binding, comparable within an allelic series); in test [4], 9.46 upbm affinity estimate (log intensity, higher = more binding, comparable within an allelic series); in test [5], 9.46 upbm affinity estimate (log intensity, higher = more binding, comparable within an allelic series); in test [6], 9.48 upbm affinity estimate (log intensity, higher = more binding, comparable within an allelic series).
